Results published in PubChem BioAssay (Tox21).
Where “and” joins values, the source holds several entries; their conditions need not be identical. Identical values can stand only once. Results filed as inconclusive are left out. Where a call stands in place of a potency, no number is given. The source holds several records for some structures; these can differ, active in one and inactive in another. Calls of active or inactive are those of the source. Unless noted, calls come from the whole dose curve.

Columns and labels:
[1] = Nuclear factor erythroid 2-related factor 2/antioxidant responsive element (Nrf2/ARE) small molecule agonists: qHTS cell viability counter screen in human keratinocytes (AID 1919968; active = well fitted curve in the direction sought with a large enough effect in the repeat runs; an effect the other way counts as inactive or inconclusive; note: nearly all actives have a fitted effect of over 55% in size; note: potency is the fitted concentration of half-maximal effect)
In short: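 KeratinoSens HaCaT cells, 1,500/well, preincubated 5 h, then exposed to compounds in DMSO for 23 h at 37 C/5% CO2. Viability read as CellTiter-Fluor fluorescence after 1 h, in the same wells as the ARE-luciferase read.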

[2] = Nuclear factor erythroid 2-related factor 2/antioxidant responsive element (Nrf2/ARE) small molecule agonists: luciferase reporter gene qHTS assay in human keratinocytes (AID 1919969); note: nearly all actives have a fitted effect of over 35% in size; note: potency is the fitted concentration of half-maximal effect
[3] = target: KiSS-1 receptor (Homo sapiens) (UniProt Q969F8); experiment: Human kisspeptin (KISS1R) small molecule agonists, calcium flux assay in KISS1R-HEK293 cells (AID 1920064; active = well fitted curve in the direction sought with a large enough effect in the repeat runs; an effect the other way counts as inactive or inconclusive)
Chain of KiSS-1 receptor (Homo sapiens) (Q969F8 whole entry, looked up): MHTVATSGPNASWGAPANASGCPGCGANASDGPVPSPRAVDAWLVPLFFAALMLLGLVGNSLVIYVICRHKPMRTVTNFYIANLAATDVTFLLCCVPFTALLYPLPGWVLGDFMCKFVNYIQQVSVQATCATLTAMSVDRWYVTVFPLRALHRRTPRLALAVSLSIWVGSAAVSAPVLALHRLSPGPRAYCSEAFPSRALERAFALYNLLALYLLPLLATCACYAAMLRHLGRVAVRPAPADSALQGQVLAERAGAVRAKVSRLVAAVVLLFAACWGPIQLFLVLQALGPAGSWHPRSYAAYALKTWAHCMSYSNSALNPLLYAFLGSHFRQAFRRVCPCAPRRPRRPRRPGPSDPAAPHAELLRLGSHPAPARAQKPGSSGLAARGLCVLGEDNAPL
In short: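 HEK293 cells stably expressing human KISS1R were loaded with calcium dye for 1 h at 37 C, then given compound; fluorescence (Ex/Em 480/540) was read kinetically for 3 min. Fifteen concentrations, triplicate.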

[4] = G protein-coupled receptor (GPCR) small molecule agonists, calcium flux assay: HEK293 wild type cell line counter screen (AID 1920065)
In short: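 Wild-type HEK293 cells plated 18 h, loaded with calcium dye 1 h at 37 C, then compounds added in agonist mode (ATP as positive control). Kinetic fluorescence Ex/Em 480/540 recorded 3 min at 1 sec intervals; 15 concentrations, triplicate.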

[5] = p53 small molecule agonists, cell-based qHTS assay with human liver microsomes (AID 1963577)
In short: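 p53RE-bla reporter cells were pre-incubated 5 h at 37 C, then treated with compounds plus human liver microsomes (0.5 mg/mL final) and NADPH (0.5 mg/mL final) for 16 h at 37 C. Beta-lactamase activity was read by LiveBLAzer fluorescence after 2 h at room temperature.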

[6] = p53 small molecule agonists, cell-based qHTS assay with rat liver microsomes: qHTS cell viability counter screen (AID 1963580); note: nearly all actives have a fitted effect of over 45% in size; note: potency is the fitted concentration of half-maximal effect
In short: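 p53RE-bla HCT-116 cells (4,000/well) rested 5 h at 37 C, then given Tox21 compounds in DMSO with rat liver microsomes (0.5 mg/mL final) plus NADPH (0.5 mg/mL final) for 16 h at 37 C. Viability read by CellTiter-Glo luminescence after 30 min at room temperature.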

[7] = p53 small molecule agonists, cell-based qHTS assay: qHTS cell viability counter screen (AID 1963581); note: nearly all actives have a fitted effect of over 45% in size; note: potency is the fitted concentration of half-maximal effect
In short: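 p53RE-bla HCT-116 cells, compounds added 5 h after plating and incubated 16 h at 37 C. Cytotoxicity measured in the same wells as intracellular ATP by CellTiter-Glo luminescence after 30 min at room temperature.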

[8] = target: 5-hydroxytryptamine receptor 2A (Homo sapiens) (UniProt P28223); experiment: 5-hydroxytryptamine receptor 2A (HTR2A) small molecule antagonists, cell-based qHTS assay (AID 1963586); note: nearly all actives have a fitted effect of over 45% in size; note: potency is the fitted concentration of half-maximal effect
Chain of 5-hydroxytryptamine receptor 2A (Homo sapiens) (P28223 whole entry, looked up): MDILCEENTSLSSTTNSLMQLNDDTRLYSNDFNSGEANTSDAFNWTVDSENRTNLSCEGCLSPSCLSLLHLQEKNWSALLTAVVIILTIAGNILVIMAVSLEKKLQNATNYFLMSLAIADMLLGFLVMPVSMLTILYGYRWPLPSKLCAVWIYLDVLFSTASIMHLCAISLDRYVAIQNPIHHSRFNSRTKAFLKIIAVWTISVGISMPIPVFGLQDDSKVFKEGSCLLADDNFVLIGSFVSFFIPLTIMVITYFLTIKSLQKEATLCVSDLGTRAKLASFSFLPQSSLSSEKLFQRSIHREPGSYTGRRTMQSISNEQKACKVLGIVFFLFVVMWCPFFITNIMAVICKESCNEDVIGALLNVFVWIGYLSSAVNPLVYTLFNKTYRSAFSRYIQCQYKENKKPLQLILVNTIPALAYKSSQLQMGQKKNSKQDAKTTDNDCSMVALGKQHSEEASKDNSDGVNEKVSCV
In short: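 Antagonist-mode intracellular calcium assay: DOI (4 nM) added after 5 min compound pre-incubation at room temperature to dye-loaded HTR2A-CHO cells. Fluorescence followed for 3 min, sampled every second.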

[9] = target: Muscarinic acetylcholine receptor M1 (Homo sapiens) (UniProt P11229); experiment: Cholinergic receptor muscarinic 1 (CHRM1) small molecule antagonists, cell-based qHTS assay (AID 1963588); note: nearly all actives have a fitted effect of over 40% in size; note: potency is the fitted concentration of half-maximal effect
Chain of Muscarinic acetylcholine receptor M1 (Homo sapiens) (P11229 whole entry, looked up): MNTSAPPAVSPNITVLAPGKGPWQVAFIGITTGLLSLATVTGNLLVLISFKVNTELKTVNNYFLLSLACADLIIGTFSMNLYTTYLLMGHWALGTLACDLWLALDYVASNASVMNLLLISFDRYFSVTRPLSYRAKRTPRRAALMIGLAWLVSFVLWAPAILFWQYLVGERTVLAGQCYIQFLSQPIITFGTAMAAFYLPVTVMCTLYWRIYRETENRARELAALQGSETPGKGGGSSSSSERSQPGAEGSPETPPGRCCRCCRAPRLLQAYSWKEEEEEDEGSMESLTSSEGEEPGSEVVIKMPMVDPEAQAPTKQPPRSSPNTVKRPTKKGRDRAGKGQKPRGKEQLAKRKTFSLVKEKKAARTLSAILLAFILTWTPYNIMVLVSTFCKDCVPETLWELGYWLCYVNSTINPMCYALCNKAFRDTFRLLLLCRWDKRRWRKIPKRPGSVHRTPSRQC
In short: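 CHRM1-CHO calcium-flux assay, antagonist mode. Cells were seeded 18 h, dye-loaded 1 h at 37 C and given compound for 5 min at RT, then acetylcholine was added at 50nM. FDSS fluorescence was read 3 min; 15 concentrations, three runs.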

[10] = target: Muscarinic acetylcholine receptor M1 (Homo sapiens) (UniProt P11229); experiment: Cholinergic receptor muscarinic 1 (CHRM1) small molecule agonists, cell-based qHTS assay (AID 1963589); note: nearly all actives have a fitted effect of over 35% in size
In short: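 CHO cells stably expressing human CHRM1 were loaded with calcium dye for 1 h at 37 C, then compound was added in agonist mode. Intracellular calcium fluorescence was followed kinetically at 1 s intervals. Fifteen concentrations were tested in three independent runs.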

[11] = cAMP Responsive Elements (CRE) small molecule agonists, cell-based qHTS assay (AID 1963590)
In short: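 CRE-bla HEK 293T cells, 2,000/well in DMEM with 10% dialyzed FBS and 25 mM HEPES, pre-incubated 18 h at 37 C, then exposed to compound 3 h at 37 C. Beta-lactamase reporter read with LiveBLAzer B/G FRET substrate after 2 h at room temperature.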

[12] = target: Beta-2 adrenergic receptor (Homo sapiens) (UniProt P07550); experiment: Adrenergic beta2 receptor (ADRB2) small molecule antagonists, cell-based qHTS assay (AID 1963592); note: series mostly up to about 92 µM; nearly all actives have a fitted effect of over 50% in size
Chain of Beta-2 adrenergic receptor (Homo sapiens) (P07550 whole entry, looked up): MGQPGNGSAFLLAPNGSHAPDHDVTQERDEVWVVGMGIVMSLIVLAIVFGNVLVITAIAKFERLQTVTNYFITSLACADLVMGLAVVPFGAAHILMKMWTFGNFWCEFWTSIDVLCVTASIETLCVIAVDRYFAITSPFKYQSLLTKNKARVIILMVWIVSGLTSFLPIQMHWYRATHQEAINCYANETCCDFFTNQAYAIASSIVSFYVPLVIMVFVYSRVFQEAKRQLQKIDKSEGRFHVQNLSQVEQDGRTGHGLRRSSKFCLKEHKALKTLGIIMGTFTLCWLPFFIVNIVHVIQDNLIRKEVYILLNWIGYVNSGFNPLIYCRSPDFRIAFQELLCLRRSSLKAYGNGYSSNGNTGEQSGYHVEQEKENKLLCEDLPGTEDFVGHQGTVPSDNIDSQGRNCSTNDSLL
In short: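 Cells (CHO, stable ADRB2 overexpression) incubated 18-20hr at 37C; compounds added from DMSO; agonist mix (1nM isoproterenol, 100uM IBMX, 25uM Ro-20-1724) added; 0.5hr RT; d2-cAMP and anti-cAMP-cryptate added; 1hr RT; 665/615 nm read.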

[13] = target: Beta-2 adrenergic receptor (Homo sapiens) (UniProt P07550); experiment: Adrenergic beta2 receptor (ADRB2) small molecule agonists, cell-based qHTS assay (AID 1963593);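 note: CHO cells stably overexpressing human ADRB2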
In short: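 CHO cells stably over-expressing ADRB2 were plated overnight at 37C, then dosed with compounds plus a stimulation mix containing 100uM IBMX and 25uM Ro-20-1724 for 0.5hr at room temperature. cAMP was measured by HTRF competition, 1hr.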

[14] = target: D(2) dopamine receptor (Homo sapiens) (UniProt P14416); experiment: Dopamine D2 receptor (DRD2) small molecule agonists, cell-based qHTS assay (AID 1963594); note: nearly all actives have a fitted effect of over 35% in size
Chain of D(2) dopamine receptor (Homo sapiens) (P14416 whole entry, looked up): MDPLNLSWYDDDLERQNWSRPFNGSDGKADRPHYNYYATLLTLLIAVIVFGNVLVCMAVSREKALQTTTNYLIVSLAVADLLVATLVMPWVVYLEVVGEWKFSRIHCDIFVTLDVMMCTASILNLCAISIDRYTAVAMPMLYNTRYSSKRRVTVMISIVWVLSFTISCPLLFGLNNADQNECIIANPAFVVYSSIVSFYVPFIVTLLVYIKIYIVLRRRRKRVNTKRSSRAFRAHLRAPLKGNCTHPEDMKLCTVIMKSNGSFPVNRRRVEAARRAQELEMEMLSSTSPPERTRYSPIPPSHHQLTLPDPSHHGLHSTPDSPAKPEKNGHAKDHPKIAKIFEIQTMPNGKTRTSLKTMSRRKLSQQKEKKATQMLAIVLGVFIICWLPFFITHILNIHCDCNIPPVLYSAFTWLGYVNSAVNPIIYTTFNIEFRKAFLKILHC
In short: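 HEK293 cells stably expressing DRD2 were cultured 24 h at 37 C, then given Ro20-1724 (0.1 mM final) and compounds for 10 min at room temperature. NKH477 (200nM) was then added for 30 min. cAMP was read by HTRF.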

[15] = target: D(2) dopamine receptor (Homo sapiens) (UniProt P14416); experiment: Dopamine D2 receptor (DRD2) small molecule antagonists, cell-based qHTS assay (AID 1963595; active = well fitted inhibition curve with a large enough effect in the signal ratio in the repeat runs, with a control signal flat; the % refers to the signal ratio; note: potency is the fitted concentration of half-maximal effect)
In short: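 Stable D2 receptor HEK293 line, 24 h after seeding. Compound preincubated 10 min, then quinpirole (12 nM) with forskolin analogue NKH477 (200 nM), 30 min, room temperature. Detection by time-resolved FRET of cAMP.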

[16] = p53 small molecule agonists, cell-based qHTS assay with rat liver microsomes (AID 1963578)
In short: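 p53RE-bla cells were exposed to compounds together with rat liver microsomes (0.5 mg/mL final) and NADPH (0.5 mg/mL final) for 16 h at 37 C, then read by LiveBLAzer beta-lactamase fluorescence after 2 h at room temperature.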

[17] = p53 small molecule agonists, cell-based qHTS assay with human liver microsomes: qHTS cell viability counter screen (AID 1963579); note: nearly all actives have a fitted effect of over 45% in size; note: potency is the fitted concentration of half-maximal effect
In short: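 p53RE-bla cells (4,000/well) were pre-incubated 5 h at 37 C, then given compounds in DMSO plus human liver microsomes (0.5 mg/mL final) and NADPH (0.5 mg/mL final) for 16 h at 37 C. Viability was read by CellTiter-Glo luminescence.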

[18] = target: 5-hydroxytryptamine receptor 2A (Homo sapiens) (UniProt P28223); experiment: 5-hydroxytryptamine receptor 2A (HTR2A) small molecule agonists, cell-based qHTS assay (AID 1963587); note: nearly all actives have a fitted effect of over 30% in size; note: potency is the fitted concentration of half-maximal effect
In short: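 HTR2A-CHO cells, plated 18 h at 37 C/5% CO2, dye-loaded 1 h at 37 C; compounds in DMSO added by pin tool (agonist mode). Intracellular calcium flux read as kinetic fluorescence on FDSS over 2 min at 1 s intervals.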

[19] = cAMP Responsive Elements (CRE) small molecule antagonists, cell-based qHTS assay (AID 1963591; active = well fitted inhibition curve with a large enough effect in the signal ratio in the repeat runs, not every such curve was filed as active; the % refers to the signal ratio)
In short: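 CRE-bla HEK293T cells plated 18 h, then given compound plus NKH477 at 0.25 uM final for 3 h at 37C. Beta-lactamase reporter read with LiveBLAzer B/G FRET substrate after 2 h at room temperature.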

[20] = p53 small molecule agonists, cell-based qHTS assay (AID 1963582; active = well fitted activation curve with a large enough effect in the signal ratio in the repeat runs, not every such curve was filed as active; the % refers to the signal ratio)
In short: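 p53RE-bla reporter cells, compounds added in DMSO after 5 h plating, incubated 16 h at 37 C. Beta-lactamase read via 2 h room-temperature LiveBLAzer B/G FRET substrate, fluorescence intensity.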

Compound | Potency [1] | Potency [2] | Potency [3] | Potency [4] | Potency [5] | Potency [6] | Potency [7] | Potency [8] | Potency [9] | Potency [10] | Potency [11] | Potency [12] | Potency [13] | Potency [14] | Potency [15] | Potency [16] | Potency [17] | Potency [18] | Potency [19] | Potency [20]
CC(O)COc1ccccc1 (configuration not stated) | inactive | inactive | inactive | inactive | inactive | inactive | inactive | inactive | inactive | inactive | inactive | inactive | inactive | inactive | inactive | – | – | – | – | –
Cc1cccc(Nc2cc(Cl)nc(SCC(=O)O)n2)c1C | inactive | inactive | inactive | inactive | inactive | inactive | – | – | – | – | – | inactive | inactive | inactive | inactive | inactive | inactive | – | – | –
CCCCCCCCCCCC[N+](C)(C)Cc1ccccc1 | 23.9 µM (active) and 29.7 µM (active) and 11.9 µM (active) | inactive | inactive | inactive | – | inactive | 49.7 µM (active) and 22.3 µM (active) | 1.3 µM (active) and inactive and 16.3 µM (active) | 1.02 µM (active) and 650 nM (active) | inactive | – | inactive | – | inactive | inactive and 59.2 µM (active) and 29.8 µM (active) | – | 44.9 µM (active) and 49.7 µM (active) and 19.9 µM (active) | 48 µM (active) | – | –
Cc1ccc(C(=O)O)o1 | inactive | inactive | inactive | inactive | – | inactive | inactive | inactive | inactive | inactive | inactive | inactive | inactive | inactive | inactive | – | – | inactive | inactive | –
C=C(C)C(=O)O[C@H]1C[C@@H]2CC[C@@]1(C)C2(C)C | 1.21 µM (active) and inactive | 963 nM (active) and inactive | inactive | – | inactive | 7.21 µM (active) and inactive | – | inactive | inactive | inactive | inactive | inactive | inactive | inactive | inactive | inactive | – | inactive | inactive | inactive
CCNc1cccc(C)c1 | inactive | inactive | – | – | inactive | inactive | inactive | inactive | inactive | inactive | inactive | – | inactive | – | inactive | inactive | inactive | inactive | inactive | inactive
C[C@]12CC[C@@H]3c4ccc(O)cc4CC[C@H]3[C@@H]1CC[C@H]2O | inactive | inactive | inactive | inactive | inactive | inactive | inactive | – | – | – | inactive | inactive | inactive | inactive | inactive | inactive | inactive | – | inactive | –
Cc1cccc([N+](=O)[O-])c1C | inactive | inactive | inactive | inactive | inactive | inactive | inactive | inactive | inactive | inactive | inactive | inactive | – | inactive | inactive | – | inactive | inactive | inactive | inactive
CC(C)NCC(O)c1ccc(O)c(O)c1 (configuration not stated) | inactive | inactive | inactive | inactive | – | inactive | inactive | – | – | – | – | – | – | inactive | 303 nM (active) and 969 nM (active) and 596 nM (active) | – | inactive | – | inactive | –
NC(=O)c1cccnc1 | inactive | inactive | inactive | – | inactive | inactive | inactive | – | – | – | inactive | inactive | inactive | inactive | inactive | inactive | inactive | – | inactive | inactive
CCC(C)C=O (configuration not stated) | inactive | – | inactive | inactive | inactive | inactive | inactive | inactive | inactive | inactive | inactive | inactive | inactive | inactive | inactive | inactive | inactive | inactive | inactive | inactive
CC#C[C@]1(O)CC[C@H]2[C@@H]3CCC4=CC(=O)CCC4=C3[C@@H](c3ccc(N(C)C)cc3)C[C@@]21C | inactive | inactive | inactive | inactive | inactive | inactive | inactive | – | – | – | – | inactive | – | inactive | inactive | inactive | inactive | – | – | –
c1ccc2cc(Nc3ccc(Nc4ccc5ccccc5c4)cc3)ccc2c1 | inactive | inactive | inactive | inactive | inactive | – | inactive | inactive | inactive | inactive | inactive | inactive | inactive | inactive | inactive | inactive | – | inactive | inactive | inactive
c1cnc2c(c1)ccc1cccnc12 | 3.89 µM (active) and 6.11 µM (active) and 7.7 µM (active) | 9.69 µM (active) | inactive | inactive | inactive | – | inactive | inactive | inactive | inactive | inactive | inactive | inactive | inactive | inactive | inactive | 36.7 µM (active) | inactive | – | –
Oc1c(Cl)cc(Cl)cc1Sc1cc(Cl)cc(Cl)c1O | 13.7 µM (active) and 31.1 µM (active) and 27.3 µM (active) | 6.13 µM (active) and inactive | inactive | inactive | inactive | 20.5 µM (active) and 46.5 µM (active) and inactive | 36.4 µM (active) and inactive | – | – | – | – | – | inactive | inactive | inactive | inactive | – | – | inactive | inactive
